The subject of experiment [1] is Vero E6 infected with SARS-CoV-2. The experiment is described as follows: morphology score (similarity to uninfected cells); higher = more like uninfected cells. The following applies: 24 h.
For experiment [2] the test system is unchanged. The experiment is described as follows: SARS-CoV-2 infection rate relative to infected DMSO; higher = more infection, active = 60 or less. To be noted: 24 h.

As for `CCOc1ccn(-c2ccc(F)cc2)c(=O)c1C(=O)Nc1ccc(Oc2ccnc(N)c2Cl)c(F)c1` (10 µM), in experiment [1], the morphology score was 0.364. In addition, the SARS-CoV-2 infection rate in experiment [2] is 107% (inactive).

In experiment [1], `COc1ccc(C(=O)N2CCCC2=O)cc1` [aniracetam] (10 µM) yielded a morphology score of 0.0647. In addition, the SARS-CoV-2 infection rate in experiment [2] was 106% (inactive).

Molecule `C[C@H](NC[C@H](O)CP(=O)(O)Cc1ccccc1)c1ccc(Cl)c(Cl)c1` (10 µM) returned a morphology score in experiment [1] of 0.127. In addition, the SARS-CoV-2 infection rate in experiment [2] is 106% (inactive).

For the molecule `Cc1ccc(-c2cn3c4c(sc3n2)CCCC4)cc1` [pifithrin-cyclic] (10 µM), the morphology score in experiment [1] is -0.115. Also, the SARS-CoV-2 infection rate in experiment [2] is 106% (inactive).

`CCOC(=O)C1=C[C@]2(CC)CCCN3CCc4c(n1c1ccccc41)[C@@H]32` [vinpocetine] (10 µM): the morphology score in experiment [1] came out at 0.176. For the same molecule, in experiment [2], the SARS-CoV-2 infection rate was 102% (inactive).

Turning to `C/C=C1/[C@H](O[C@@H]2O[C@H](CO)[C@@H](O)[C@H](O)[C@H]2O)OC=C(C(=O)OC)[C@H]1CC(=O)OCCc1ccc(O)c(O)c1` [oleuropein] (10 µM), the morphology score in experiment [1] was -0.0158. The SARS-CoV-2 infection rate in experiment [2] is 112% (inactive).

Consider `CC(C)(O)CC(=O)O` [beta-hydroxy-beta-methylbutyrate] (10 µM), for which the morphology score in experiment [1] was 0.0168. In addition, the SARS-CoV-2 infection rate in experiment [2] is 105% (inactive).

Molecule `NS(=O)(=O)c1ccc2c(c1)C1C=CCC1C(c1ccc(Br)cc1)N2` (centres undefined) (10 µM) came in with a morphology score in experiment [1] of -0.0557. In experiment [2], the SARS-CoV-2 infection rate was 95% (inactive).

Molecule `NC1(Cc2ccc(Cl)cc2)CCN(c2ncnc3[nH]ccc23)CC1` (0.833333 µM) displayed a morphology score in experiment [1] of 0.535. Moreover, the SARS-CoV-2 infection rate in experiment [2] is 99.5% (inactive).

`CN1C[C@@H]2CN(c3ccc(-c4ccccc4)nn3)C[C@@H]2C1` (10 µM): the morphology score in experiment [1] amounted to 0.149. Besides, the SARS-CoV-2 infection rate in experiment [2] was 91% (inactive).

In the case of `O=C(NCCN1CCCCC1)c1ccc(I)cc1` [N-[2-(piperidinylamino)ethyl]-4-iodobenzamide] (10 µM), the morphology score in experiment [1] is 0.317. Further, the SARS-CoV-2 infection rate in experiment [2] was 91.5% (inactive).

`c1nc(CC2CCNCC2)c[nH]1` [immepip] (10 µM) showed a morphology score in experiment [1] of 0.0471. Also, in experiment [2], the SARS-CoV-2 infection rate is 101% (inactive).

The molecule `CC[N+](CC)(CC)CCOc1ccc(/C=C/c2ccccc2)cc1` (10 µM) yielded a morphology score in experiment [1] of -0.141. In addition, the SARS-CoV-2 infection rate in experiment [2] is 105% (inactive).

As to `CCCOc1ccc(C(=O)OCCN(CC)CC)cc1N` [proxymetacaine] (10 µM), in experiment [1], the morphology score is -0.0115. For the same molecule, the SARS-CoV-2 infection rate in experiment [2] was 108% (inactive).

Regarding `CC(C)(COP(=O)(O)OP(=O)(O)OC[C@H]1O[C@@H](n2cnc3c(N)ncnc32)[C@H](O)[C@@H]1OP(=O)(O)O)[C@@H](O)C(=O)NCCC(=O)NCCS` [coenzyme-A] (10 µM), the morphology score in experiment [1] worked out at 0.0234. Moreover, the SARS-CoV-2 infection rate in experiment [2] was 102% (inactive).

Take `COc1cc(NC(=O)c2ccccn2)ccc1Cl` (10 µM): the morphology score in experiment [1] is 0.133. For the same molecule, in experiment [2], the SARS-CoV-2 infection rate was 96.5% (inactive).

On to `O=C1c2cccc(O)c2C(=O)c2c(O)cc(CO)cc21` [aloe-emodin] (10 µM), for which the morphology score in experiment [1] was 0.29. The SARS-CoV-2 infection rate in experiment [2] was 101% (inactive).

Turning to `O=c1ccc2ccc(O)c(O)c2o1` [daphnetin] (10 µM), in experiment [1], the morphology score came to 0.0316. For the same molecule, the SARS-CoV-2 infection rate in experiment [2] was 110% (inactive).

In experiment [1], `CCCNS(=O)(=O)Nc1ncnc(OCCOc2ncc(Br)cn2)c1-c1ccc(Br)cc1` [macitentan] (10 µM) showed a morphology score of -0.0952. For the same molecule, in experiment [2], the SARS-CoV-2 infection rate was 112% (inactive).

Molecule `COc1ccc(COc2cc3oc(=O)c4cc(C(C)O)ccc4c3cc2OC)cc1` (centres undefined) [palomid-529] (10 µM) came in with a morphology score in experiment [1] of 0.0689. Further, the SARS-CoV-2 infection rate in experiment [2] is 113% (inactive).

On to `CC(C)(Oc1ccc(C2CC2(Cl)Cl)cc1)C(=O)O` (centres undefined) [ciprofibrate] (10 µM), for which the morphology score in experiment [1] is -0.0908. For the same molecule, the SARS-CoV-2 infection rate in experiment [2] was 109% (inactive).

`COc1ccc(C[C@H]2NC[C@H](O)[C@H]2OC(C)=O)cc1` [anisomycin] (0.833333 µM) came in with a morphology score in experiment [1] of 0.045. Moreover, the SARS-CoV-2 infection rate in experiment [2] was 102% (inactive).

The molecule `CN(C)[C@@H]1C(O)=C(C(N)=O)C(=O)[C@@]2(O)C(O)=C3C(=O)c4c(O)cccc4[C@@](C)(O)[C@H]3[C@H](O)[C@@H]12` [oxytetracycline] (10 µM) showed a morphology score in experiment [1] of -0.0366. In addition, the SARS-CoV-2 infection rate in experiment [2] was 106% (inactive).

Molecule `Nc1c2c(nc3c1CCC3)CCCC2` [ipidacrine] (10 µM) displayed a morphology score in experiment [1] of 0.22. In experiment [2], the SARS-CoV-2 infection rate was 83.5% (inactive).

In experiment [1], `CO[C@H]1C[C@H](O[C@H]2[C@H](C)O[C@@H](O[C@@H]3/C(C)=C/C[C@@H]4C[C@@H](C[C@]5(C=C[C@H](C)[C@@H](C6CCCCC6)O5)O4)OC(=O)[C@@H]4C=C(C)[C@@H](O)[C@H]5OC/C(=C\C=C\[C@@H]3C)[C@]54O)C[C@@H]2OC)O[C@@H](C)[C@@H]1O` [doramectin] (0.833333 µM) gave a morphology score of 0.0705. For the same molecule, the SARS-CoV-2 infection rate in experiment [2] is 104% (inactive).

As to `N#Cc1cc2c(OCC(O)CN3CCN(C(c4ccccc4)c4ccccc4)CC3)cccc2[nH]1` (centres undefined) (0.833333 µM), the morphology score in experiment [1] worked out at 0.124. In experiment [2], the SARS-CoV-2 infection rate was 75% (inactive).

For `CC(C)(C)c1ccc(S(=O)(=O)/C=C/C#N)cc1` (0.833333 µM), the morphology score in experiment [1] worked out at 0.173. The SARS-CoV-2 infection rate in experiment [2] is 89.5% (inactive).

(Values after the supplement of paper PMC13380429.)
